Here are results for 21 molecules from PubChem BioAssay (NCI).

Each structure is given as a SMILES string. This is part of a sample that, as a whole, favours compounds with a hit. Of some 79,000 tested, about 15% had one in any assay. Values without a mark were called inactive. Activity calls are given as the source filed them. Cut-off read from the data, not from the text of the source: active = growth inhibition above about 70%; inactive = the rest.

Assay [1] in a line: NCI Yeast Anticancer Drug Screen. Data for the rad50 strain (AID 155).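 Note: 0% = growth of vehicle-only cultures of the same strain.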 Particulars: S. cerevisiae rad50 strain growth inhibition; at 50.0 µM; hits give high values. The gist of the method:
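Compounds were tested on a yeast strain with an engineered DNA damage repair alteration; the reported value is growth inhibition normalised to vehicle treatment.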

The nature of assay [2]: NCI Yeast Anticancer Drug Screen. Data for the mec2-1 strain (AID 157). As to conditions: S. cerevisiae mec2-1 strain, at 50.0 µM, hits give high values. The gist of the method:
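Vehicle-treated cultures served as reference for growth inhibition of compound-exposed mec2-1 yeast.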

The nature of assay [3]: NCI Yeast Anticancer Drug Screen. Data for the sgs1 mgt1 strain (AID 161).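 Note: 0% = growth of cultures given vehicle only.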 As to conditions: S. cerevisiae sgs1 mgt1 strain, at 50.0 µM, hits give high values. In outline: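 Test agents were incubated with a DNA-repair-mutant yeast strain. Growth was then read and compared against vehicle-treated controls.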
Assay [4] is described as follows: NCI Yeast Anticancer Drug Screen. Data for the cln2 rad14 strain (AID 165).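 Note: 0% = growth equal to vehicle treated cultures.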 Particulars: S. cerevisiae cln2 rad14 strain, at 50.0 µM, hits give high values. The gist of the method:
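Each compound was tested on cln2 rad14 yeast. Inhibition of growth was calculated against vehicle-exposed controls.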

Assay [5] is described as follows: NCI Yeast Anticancer Drug Screen. Data for the bub3 strain (AID 167). As to conditions: S. cerevisiae bub3 mutant strain, at 50.0 µM, hits give high values. The gist of the method: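 Growth of a checkpoint-deficient yeast mutant is measured after compound exposure. Values represent inhibition relative to vehicle.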
Assay [6] is described as follows: NCI Yeast Anticancer Drug Screen. Data for the mlh1 rad18 strain (AID 175). Particulars: S. cerevisiae mlh1 rad18 strain growth inhibition; at 50.0 µM; hits give high values. In outline:
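Vehicle-treated cultures served as the reference for growth inhibition in a yeast strain carrying DNA damage repair alterations exposed to each compound.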

Turning to `Cc1cnc2cccc(C)c2c1Cl`, the growth inhibition in assay [1] is -29.5%; in assay [2], 0.05%; in assay [3], 10.3%; in assay [4] it was -16.4%; in assay [5], 8.3%; in assay [6], -3.3%.

In the case of `Cc1cc(OC(=O)c2c(C)cc(OC(=O)c3c(C)cc(O)cc3O)cc2O)cc(O)c1C(=O)O`, the growth inhibition was -7.15% in assay [1]; -44.7% in assay [2]; -19.4% in assay [3]; -3.55% in assay [4]; -27.4% in assay [5]; -2.15% in assay [6].

Consider `O=C(Nc1ccc(Cl)c(Cl)c1)Oc1ccc(Cl)cc1C(=O)Nc1ccccc1`, for which the growth inhibition was -13.8% in assay [1]; -2.6% in assay [2]; 29.1% in assay [3]; -7.4% in assay [4]; 28.1% in assay [5]; 37.6% in assay [6].

For the molecule `SCc1ccc(-c2ccc(CS)cc2)cc1`, the growth inhibition was 4.65% in assay [1]; 2.55% in assay [2]; 40% in assay [3]; 39.8% in assay [4]; 39.1% in assay [5]; 23.3% in assay [6].

For the molecule `S=C(NNC1=NCCN1)Nc1ccccc1`, the growth inhibition in assay [1] was -54%; in assay [2] it was -19.9%; in assay [3], -19.8%; in assay [4] it was 3.15%; in assay [5], -20.9%; in assay [6], -12.7%.

On to `Brc1cc2ccccc2nc1-c1ccccc1`, for which the growth inhibition was -2.3% in assay [1]; -7.95% in assay [2]; 1% in assay [3]; -23.4% in assay [4]; 5.05% in assay [5]; 10.1% in assay [6].

As to `Nc1ccc(S(=O)(=O)NC(=O)NCc2ccccc2)cc1`, the growth inhibition in assay [1] was 0.7%; in assay [2], -5%; in assay [3], 3.5%; in assay [4] it was -33%; in assay [5], -10.6%; in assay [6] it was -9.55%.

Take `c1ccc(C2OCCO2)cc1`: the growth inhibition in assay [1] was 4.05%; in assay [2], -15.2%; in assay [3] it was -6.7%; in assay [4], 6.6%; in assay [5], -0.2%; in assay [6], 10.4%.

On to `Cc1ccc(C2(O)c3ccccc3N=NN2C)cc1` (stereo unspecified), for which the growth inhibition in assay [1] was 2.6%; in assay [2], 0.5%; in assay [3], 4%; in assay [4], -16.8%; in assay [5] it was 14%; in assay [6] it was 9.75%.

For `O=C(Nc1ccccc1)N1CCC[C@@H]2CCCC[C@@H]21`, the growth inhibition in assay [1] is 3.2%; in assay [2] it was -0.15%; in assay [3], 0.7%; in assay [4] it was -82.4%; in assay [5] it was -6.8%; in assay [6], -4.45%.

In the case of `CNC(=O)OCc1c(-c2ccccc2)c(-c2ccccc2)n(C)c1COC(=O)NC`, the growth inhibition is 37.6% in assay [1]; 22.5% in assay [2]; 51.7% in assay [3]; 15.8% in assay [4]; 33.2% in assay [5]; 87.8% (active) in assay [6].

Take `CC(=O)Nc1ccc(S(=O)(=O)[N-]C2C(=O)c3ccccc3C(=O)C2[n+]2ccccc2)cc1` (stereo unspecified): the growth inhibition was 25.4% in assay [1]; 23.1% in assay [2]; 28% in assay [3]; -0.35% in assay [4]; 27.8% in assay [5]; -1.8% in assay [6].

`CCOC(=O)C1=C(C(=O)c2ccccc2)C(c2ccc(Cl)cc2Cl)C(C(=O)c2ccccc2)=C(C(=O)OCC)N1`: the growth inhibition was -11.3% in assay [1]; -8.2% in assay [2]; -16.6% in assay [3]; -3.45% in assay [4]; -9% in assay [5]; -1.5% in assay [6].

With `COc1cc(C(C)S(=O)(=O)c2ccc(C)cc2)ccc1O` (stereo unspecified), the growth inhibition in assay [1] is -2.95%; in assay [2] it was -9.3%; in assay [3], 8.65%; in assay [4], 6.5%; in assay [5], 3.2%; in assay [6] it was 9.45%.

In the case of `O=Cc1ccc(-c2ccc(S(=O)(=O)O)cc2)o1`, the growth inhibition in assay [1] is -35.5%; in assay [2], 6.85%; in assay [3] it was -41.3%; in assay [4], 25.8%; in assay [5] it was 3.55%; in assay [6] it was -3.2%.

For the molecule `Nc1[nH]n(-c2ccccc2)c(=O)c1/C=N/C(=S)NC1CCCCC1`, the growth inhibition in assay [1] was -79%; in assay [2], -43.7%; in assay [3], -61%; in assay [4] it was -63.2%; in assay [5], -47.8%; in assay [6], -67.9%.

As for `O=C(c1ccccc1)C1C=CC=CN1Cc1ccccc1S(=O)(=O)O` (stereo unspecified), the growth inhibition is 13.5% in assay [1]; 0.6% in assay [2]; -3.95% in assay [3]; 3% in assay [4]; 1.75% in assay [5]; -19.2% in assay [6].

As to `[CH3][Ga]([CH3])[O]c1ccccc1C=O`, the growth inhibition is -3.6% in assay [1]; -17.6% in assay [2]; -10.8% in assay [3]; -80.7% in assay [4]; -30.3% in assay [5]; -21.4% in assay [6].

Turning to `O=C(O)CCC1CCc2cccc(OCC(=O)O)c2C1=O` (stereo unspecified), the growth inhibition in assay [1] is 2%; in assay [2], -4.3%; in assay [3], -16.2%; in assay [4] it was 23.5%; in assay [5], -4.4%; in assay [6] it was -11.7%.

Take `Cc1nc(C(N)=S)sc1C(=O)CC(=O)C(=O)Nc1ccc(Br)cc1`: the growth inhibition in assay [1] was 2.5%; in assay [2] it was -38.5%; in assay [3] it was -24.4%; in assay [4], 1.35%; in assay [5], -25.8%; in assay [6], -14.8%.

On to `CCCC(=O)OC(C)CC(C)C` (stereo unspecified), for which the growth inhibition in assay [1] is 6%; in assay [2], -13.7%; in assay [3], -12.2%; in assay [4], -10.8%; in assay [5], 2.2%; in assay [6], 1.95%.
